The supplement of paper PMC6555819

What was measured:
Assay in all cases: PBM binding z-score (relative to random genomic background probes); higher = stronger binding; sequences stand for … in GC…GCGATTGACAGCGTAGAATGAAGG
[1] = tested on: RARb homodimer (NR concentration 270 nM)
Method in brief: (§1)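 For binding z-scores, the reference was random background probes on custom Agilent 4×180K protein-binding microarrays. These arrays were incubated 1 h with ligand-free nuclear receptor dimers in PBS pH 7.4, 2% milk, 0.02% Triton X-100, 1 mM DTT, 0.2 mg/mL BSA and 0.4 mg/ml salmon testes DNA. Fluorescence was scanned after antibody detection of each partner (one per run) and regression-normalized.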

[2] = tested on: RARg:RXRa (NR concentration 270 nM, RXRa partner concentration 90 nM)
Method in brief: as §1

[3] = tested on: RARg homodimer (NR concentration 270 nM)
Method in brief: as §1

[4] = tested on: RXRa DBDmut IVT, anti-RXR (DBD mutation: RXRa K156A/R161A, NR concentration 90 nM)
Method in brief: as §1

[5] = tested on: RXRa homodimer (NR concentration 180 nM)
Method in brief: as §1

[6] = tested on: THRa:RXRa (NR concentration 90 nM, RXRa partner concentration 90 nM)
Method in brief: as §1

[7] = tested on: THRa homodimer (NR concentration 90 nM)
Method in brief: as §1

[8] = tested on: VDR homodimer (NR concentration 270 nM)
Method in brief: as §1

Row | Sequence | PBM binding z-score [1] | PBM binding z-score [2] | PBM binding z-score [3] | PBM binding z-score [4] | PBM binding z-score [5] | PBM binding z-score [6] | PBM binding z-score [7] | PBM binding z-score [8]
1 | GCTCCTAGGTCAGGTTGGTCAGCTAACGGGTACG | 3.18 | 2.91 | 3.46 | 0.888 | 1.47 | 2.27 | 1.22 | 0.591
2 | AGTCAAAGCTCACTAGGTAACGTAAGATTCAGCT | -0.396 | -0.184 | -0.065 | -0.217 | 0.00455 | 0.131 | -0.137 | -0.474
3 | GCGCCTGGGGCATCAGCAGGTTACCATAACTTAA | 0.912 | 0.748 | 0.657 | -0.312 | 0.179 | 0.955 | -0.0466 | -0.553
4 | TCATATAGGTAGATGCTAGGTGAAAGTCCGATCT | 0.362 | 0.127 | 0.207 | 1.14 | 0.611 | 0.969 | 0.547 | 0.276
5 | ATCTATAGGTAAAGATAGTTCAGTGAATGCAAAT | 1.07 | 0.887 | 0.972 | 0.0561 | 0.775 | 0.89 | 0.0462 | 0.507
6 | TCTAGTTGCTCACGGAGGTCACACACGACGGGTA | 4.16 | 4.02 | 3.73 | 1.11 | 4.32 | 3.46 | 2.22 | 2.06
7 | GCTATTAGTTGAAAGGGCATCCGAATGATTCTCG | 1.52 | 1.04 | 0.981 | 1.01 | 1.15 | 0.356 | -0.145 | 0.425
8 | ACAGACAGGGGATGAAGGTAACTCAGGCTATCAT | 0.714 | 0.0982 | 0.418 | 0.422 | 0.188 | 0.765 | 0.491 | -0.173
9 | GCGTGTAGATCAAGGTTAAGAAAGACTAAGCTAA | 0.225 | 0.354 | 0.289 | -0.253 | 0.772 | 1.54 | -0.256 | -0.286
10 | CCTTACGGGTCACGAGGTTATAGAACGACGAGCG | 4.13 | 6.4 | 5.59 | 1.18 | 7.41 | 3.8 | 1.14 | 2.22
11 | CGAACGAGGGCATGAGTTGATAGCCAATGCCGAT | 0.853 | 1.34 | 1.88 | 2.3 | 1 | 1.24 | -0.039 | 1.56
12 | GGAACGAGGGCAACGTTGATAGCATCTGTCGACG | 0.961 | 1.37 | 1.79 | 1.56 | 0.986 | 0.981 | -0.186 | -0.00307
13 | AATACAGGGTCATCGTAGGACAGAGTACGCACAG | 3.3 | 5.62 | 5.18 | 3.38 | 6.61 | 4.82 | 1.71 | 4.11
14 | AGTATGAGGTTAAGATCAGGGAAACAGAATACAT | 1.09 | 2.13 | 1.66 | 0.674 | 2.42 | 2.63 | 0.96 | 0.755
15 | TCTGGTAGATCAAGCAGGTTAAGAAAGCCTGAGT | -0.182 | -0.3 | -0.211 | 0.0546 | 0.202 | -0.00478 | -0.796 | 0.261
16 | TTACCAAGGCGAAAGGTCGTTGATGCACGCCTTG | 1.7 | 2.04 | 1.11 | 0.253 | 2.66 | 1.44 | -0.366 | 1.13
17 | GGAAAGAGGGCAAAGTTGATAGCATCTGTCGACG | 1.93 | 2.84 | 2.38 | 1.85 | 2.81 | 1.08 | 0.0442 | 1.18
18 | ATCTCTAGATAACAAGTTCAGTGAAAGAGAGGAC | 1.37 | 0.77 | 0.933 | 0.583 | 0.621 | 0.754 | 0.108 | 2.72
19 | CCCTACGGGTCACTCCAGGTTATAGCATCGGAGT | 3.22 | 4.52 | 4.67 | 0.434 | 4.72 | 4.94 | 0.457 | 1.79
20 | AATACAGGGTCACTAGGCCTGAGTAGGTACGAAT | 3.04 | 4.82 | 4.35 | 2.53 | 5.28 | 3.13 | 0.975 | 1.81
21 | CCTAGCAGGCCAATCTGGGTCAATCAAGGCTTGA | 1.85 | 0.779 | 1.13 | 0.108 | 0.518 | 3.67 | -0.0726 | -0.0739
22 | CTACCAAGGTGAACAAGGTCGTGGATTACTATTC | 2.22 | 2.24 | 1.63 | 0.592 | 2.7 | 3.64 | 2.18 | 1.27
23 | AATACAGGGTCATCGTAGGCCAGAGTGCGCACAG | 3.68 | 5.64 | 4.81 | 3.12 | 6.37 | 4.6 | 1.4 | 3.2
24 | TTACCAAGGTGAAAGTCGTTGATCCCTCTGTAGA | 0.704 | 0.61 | 0.23 | 0.0451 | 1.2 | 2 | 0.568 | -0.192
25 | AGAATGAGGTTATACGTGGATCAGGGAAGAAAGT | 1.08 | 1.69 | 0.925 | 1.84 | 2.1 | 2.48 | 1.1 | 1.21
26 | GCGACTGGGGCAAAGCAGGTTACCATGAGGTTGG | 1.2 | 0.634 | 0.674 | -0.402 | 0.455 | 2.99 | -0.00664 | -0.385
27 | CCGGCTGGGGCAAAGGTTACCATACTCAGTACGA | 2.25 | 3.68 | 1.69 | -0.158 | 3.6 | 1.77 | -0.377 | -0.169
28 | TCTTGTAGATCAACATGAGGTTAAGAAAGATCGA | 0.695 | 1.12 | 0.455 | 0.475 | 1.27 | 2.18 | 0.657 | 0.413
